Compound activity (PubChem BioAssay)
Sampled rows, rich in hits. Any-hit rate of the full collection: about 4.8%.
hgDAF12 agonist = H. glycines DAF-12 receptor agonists, primary screen, cell-based, luminescence, HEK293, GAL4 fusion, UAS-luciferase; Nuclear hormone receptor DAF-12 (Heterodera glycines), GAL4 fusion; HEK293 GAL4-hgDAF12 UAS-luciferase reporter, agonist luminescence; normalized to butyrate control; activation, % at 6.8 µM; actives 1.8% (n = 370,000); AID 687014, 2013;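 active = activation above a cutoff set at the mean of all screened compounds plus 3 SD, cut at about 10% in these data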
SMARCA2 act = SMARCA2 (BRM) function activators, primary screen, cell-based, luminescence, high throughput; MG213 cells, MMTV-luciferase reporter, dexamethasone, overnight; activation, % at 9.1 µM; actives 1% (n = 370,000); AID 652017, 2013; in the data active = activation above about 7.8%
DAX1 inh-1 = DAX1 (NR0B1) inhibitors, primary screen, cell-based, HEK293, Gal4-DAX1, luciferase luminescence | Nuclear receptor subfamily 0 group B member 1 (Homo sapiens), P51843 | HEK293 Gal4-DAX1 luciferase reporter | inhibition, % at 6.75 µM | actives 0.99% (n = 340,000);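 active = inhibition above the mean over all tested compounds plus 3 SD, cut at about 4.2% in these data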;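 also: inhibition shows as a rise in luminescence from relieved DAX1 repression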
Target sequence (P51843 207-470 limits assumed): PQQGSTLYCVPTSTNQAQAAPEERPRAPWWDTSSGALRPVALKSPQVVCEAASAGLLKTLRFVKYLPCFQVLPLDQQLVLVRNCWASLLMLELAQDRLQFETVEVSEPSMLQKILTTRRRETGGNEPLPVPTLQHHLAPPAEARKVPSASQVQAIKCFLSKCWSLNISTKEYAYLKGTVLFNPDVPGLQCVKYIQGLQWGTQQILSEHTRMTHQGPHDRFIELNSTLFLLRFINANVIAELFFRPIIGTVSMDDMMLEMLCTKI
DAX1 inh-2 = DAX1 (NR0B1) inhibitors on StAR promoter, primary screen, cell-based, luminescence, SF-1 (NR5A1), full-length DAX-1. HEK293T StAR-luciferase reporter, SF-1/DAX-1 repression relief. inhibition, % at 6.8 µM. actives 1.1% (n = 370,000);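 active = inhibition above the mean over all tested compounds plus 3 SD, cut at about 3.6% in these data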;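 also: higher inhibition means more luminescence from relief of DAX-1 repression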
ssDAF-12 act = S. stercoralis DAF-12 nuclear receptor activators, primary screen, cell-based, luminescence, HEK293, GRIP1 co-expression, lit1-tk-luc. HEK293 ssDAF-12/GRIP1 lit1-tk-luc reporter; % of 3 µM dafachronic acid response. activation, % at 6.8 µM. actives 1% (n = 370,000);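 active = activation above the mean over all tested compounds plus 3 SD, cut at about 0.9% in these data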
hcDAF-12 act = H. contortus DAF-12 nuclear receptor activators, primary screen, cell-based, luminescence, HEK293, lit1-tk-luc reporter; HEK293 hcDAF-12 lit1-tk-luc reporter; 0% DMSO, 100% Δ7-dafachronic acid; activation, % at 6.8 µM; actives 1.4% (n = 370,000); AID 652067, 2013;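 active = activation above the mean of all tested compounds plus 3 SD, cut at about 5.5% in these data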
SMARCA2 act conf = SMARCA2 (BRM) function activators, confirmation, cell-based, luminescence, triplicate; actives 30% (n = 3,500); activation, % at 9.1 µM; MG213 cells, MMTV-luciferase with dexamethasone, overnight; MG213 cells expressing E1A, Rb sequestered; DMSO wells 0%, reference activator 100%; shares compounds with SMARCA2 act;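 active = activation above its plate's cutoff, the mean activation of tested wells plus 3 SD, cut at about 7.9% in these data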
VP16 Luc act = GAL4-VP16 luciferase reporter activation, counter-screen for SMARCA2 (BRM) activator project, cell-based, pG5luc, luminescence, high throughput | AID 686939, 2013 | actives 41% (n = 3,500) | HEK293 GAL4-VP16 pG5luc reporter; scaled: DMSO wells 0%, SAHA wells 100% | activation, % at 9.1 µM | shares compounds with SMARCA2 act;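 active = activation above the solvent-only control well mean plus 3 SD, averaged across control plates, cut at about 5.2% in these data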
Of the large screens only hits and unclear results are named; the others gave an inactive call (follow-up assays come after a bar, where shown).

COc1cc2ccccc2cc1C(=O)Nc1ccc(N2CCN(C)CC2)cc1	hgDAF12 agonist 12.7, SMARCA2 act 18.6 | SMARCA2 act conf 9.7 | VP16 Luc act 8.8
COCc1c(C(=O)N2CCN(c3ccccc3C)CC2)oc2ccccc12	none
Cc1cc(=O)oc2cc(OCC(=O)OCC(=O)N(CCC#N)c3ccccc3)ccc12	none
COc1ccc(C(=O)NNC(=O)CCn2nnc(-c3ccc(C)cc3)n2)cc1OC	none
Cc1cccc(NC(=O)c2ccccc2O)c1C	none
O=C1c2cccc(NCCCNCCO)c2C(=O)c2cccc(NCCCNCCO)c21	SMARCA2 act 28.4, ssDAF-12 act 1.0 | SMARCA2 act conf inactive | VP16 Luc act inactive
CCOC(=O)c1cnc2c(ccc3ccccc32)c1NCCCN(C)C	hgDAF12 agonist 13, SMARCA2 act 19, DAX1 inh-1 8.1 | SMARCA2 act conf 40 | VP16 Luc act 8.1
CCCSc1nnc(NC(=O)Nc2ccc(C)cc2)s1	SMARCA2 act 8.0 (no result: DAX1 inh-1) | SMARCA2 act conf inactive | VP16 Luc act inactive
CCCCn1c(CN(Cc2ccccc2)Cc2ccccc2)nc2c1c(=O)n(C)c(=O)n2C	SMARCA2 act 9.8 | SMARCA2 act conf inactive | VP16 Luc act inactive
Cc1ccc(SCc2nc3ccccc3n2CC(=O)Nc2ccccc2)cc1	none
Cc1cc(C)cc(OC(=O)CS(=O)c2ccc(C(F)(F)F)cc2[N+](=O)[O-])c1 (configuration not stated)	SMARCA2 act 14 | SMARCA2 act conf 13 | VP16 Luc act inactive
CCOC(=O)c1ccc(NC(=O)CSc2nc(SC)ns2)cc1	none
O=C(c1ccccc1)c1cnc(-c2ccc(Cl)cc2)s1	hgDAF12 agonist 12.3, SMARCA2 act 14.3, DAX1 inh-1 5.0 | SMARCA2 act conf inactive | VP16 Luc act 6.9
C=CCn1nc2ccccc2c1OC	none
Cc1cccc(NC(=O)CSc2nc3[nH]c(=O)cc(O)c3s2)c1	none
COc1cccc(NC(=O)NCCC2=CCCCC2)c1	SMARCA2 act 16 | SMARCA2 act conf inactive | VP16 Luc act 11
O=C(CCNC(=O)c1ccccc1)NCc1ccccc1F	SMARCA2 act 9.4 | SMARCA2 act conf inactive | VP16 Luc act inactive
C(=Cc1cnc2ccccc2n1)c1ccc2c(c1)OCO2	none
O=C(/C=C/c1ccccc1Cl)Nc1ccc(-c2nnc3n2CCCCC3)cc1	SMARCA2 act 10.3 | SMARCA2 act conf inactive | VP16 Luc act inactive
CC(COS(N)(=O)=O)Cc1ccc(C(F)(F)F)cc1 (configuration not stated)	none
O=C(NC1CCC1)c1ccc(C#CC2CC2)c[n+]1[O-]	hgDAF12 agonist 11, SMARCA2 act 15 (no result: DAX1 inh-1) | SMARCA2 act conf 11 | VP16 Luc act 5.2
Cc1cc2nc(SC(C)C(=O)O)[nH]c2cc1C (configuration not stated)	none
CC(C(=O)NC1CCCCC1)N1C(=O)C2C3C=CC(C3)C2C1=O (configuration not stated)	none
Cc1ccc(/C=N/NC(=O)c2ccco2)cc1	hgDAF12 agonist 11.9, SMARCA2 act 8.8 (no result: DAX1 inh-1) | SMARCA2 act conf inactive | VP16 Luc act 10.8
CN(CC1CCCN(CCc2cccc(C(F)(F)F)c2)C1)C(=O)c1ccco1 (configuration not stated)	SMARCA2 act 11.3 | SMARCA2 act conf inactive | VP16 Luc act inactive
